Laboratory results reported in the supplement of paper PMC6555819.

Columns and labels:
Assay in all cases: PBM binding z-score (relative to random genomic background probes); higher = stronger binding; sequences stand for … in GC…GCGATTGACAGCGTAGAATGAAGG
[1] = tested on: PPARg:RXRa DBDmut IVT, anti-RXR (DBD mutation: RXRa K156A/R161A, NR concentration 270 nM, RXRa partner concentration 90 nM)
Procedure, shortened: (§1)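 Scanned fluorescence from custom Agilent 4×180K protein-binding microarrays was regression-normalized. Binding z-scores use random background probes as reference. Ligand-free nuclear receptor dimers were incubated on the arrays for 1 h and detected with antibodies against each partner (one per run).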

[2] = tested on: PPARg:RXRa IVT, anti-PPARg (NR concentration 270 nM, RXRa partner concentration 90 nM)
Procedure, shortened: as §1

[3] = tested on: PPARg homodimer (NR concentration 180 nM)
Procedure, shortened: as §1

[4] = tested on: PXR homodimer (NR concentration 270 nM)
Procedure, shortened: as §1

[5] = tested on: RARa:RXR (NR concentration 270 nM, RXRa partner concentration 90 nM)
Procedure, shortened: as §1

[6] = tested on: RARa homodimer (NR concentration 270 nM)
Procedure, shortened: as §1

[7] = tested on: RARb:RXRa (NR concentration 270 nM, RXRa partner concentration 90 nM)
Procedure, shortened: as §1

[8] = tested on: PXR:RXRa (NR concentration 270 nM, RXRa partner concentration 90 nM)
Procedure, shortened: as §1

| Sequence | PBM binding z-score [1] | PBM binding z-score [2] | PBM binding z-score [3] | PBM binding z-score [4] | PBM binding z-score [5] | PBM binding z-score [6] | PBM binding z-score [7] | PBM binding z-score [8] |
| --- | --- | --- | --- | --- | --- | --- | --- | --- |
| TCGAGTAGGTTACGGGGGCATCCAGGGATGAAGA | 5.07 | 5.83 | 2.37 | 1.02 | 3.31 | 0.18 | 2.46 | – |
| CCGAGTAGGTTTCGAGGGGGCATTCAGTGCGAAT | 2.27 | 2.41 | 1.58 | 5.29 | 1.88 | 0.558 | 1.28 | 3.09 |
| CTATGTAGGTTAAAGGGGTCATTCAGTTTGAAAG | 7.95 | 7.63 | 7.13 | 13 | – | 1.99 | 3.87 | – |
| CCGAGTAGGTTACGAGGGGGCATTCAATGCGAAT | 4.67 | 4.57 | 2.11 | 0.729 | 3.11 | 0.217 | 2.14 | 4.33 |
| TCGGGTAGGTTACGGGGGCATTCAGGGATGAAGA | 4.27 | 6.24 | 3.68 | 3.72 | 4.12 | 1.88 | 3.35 | 4.2 |
| CTCTGTAGGTTAAGGGGGTCATTCAGTTTGAAAG | 5.92 | 6.03 | 3.78 | 12 | 6.17 | 1.78 | 3.6 | 6.17 |
| CTATGAAGGTTAAGGGGGTCATTCAGTTTGAAAG | 3.68 | 5.15 | 4.25 | 13.8 | 6.01 | 2.51 | 4.05 | 6.22 |
